HT1080NT lethal: kills 2HG-producing HT-1080-NT fibrosarcoma cells | HT-1080-NT fibrosarcoma viability, CellTiter-Glo ATP luminescence, 48 h | Potency, µM (doses to about 46.1 µM), without a hit: at the top dose activity, negative = less viability, hits mostly cytotoxic | 1.6% of 360,000 active;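 note: NT is the 2HG producing partner of a matched IDH1 knockdown line; potency is the fitted concentration of half-maximal effect; 0% = DMSO-treated cells and -100% = media-only wells without cells; nearly all actives have a fitted effect of over 55% in size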
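Toxicity toward the 2HG-producing NT line was scored as %Activity, normalised to DMSO and no-cell wells, from CellTiter-Glo luminescence after 48 hours' treatment.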
DT40 TDP1 no CPT: qHTS for Inhibitors of human tyrosyl-DNA phosphodiesterase 1 (TDP1): qHTS in cells in absence of CPT. DT40 Tdp1-/- hTDP1 cells, no CPT, ATP luminescence, 48 h. Potency, µM (series often up to 46.2 µM), for the others: at the highest dose activity change, negative = growth inhibition, actives largely listed as inhibitors. 15% of 420,000 active; note: potency is the fitted concentration of half-maximal effect; nearly all actives have a fitted effect of over 55% in size
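Seeded 400 DT40-hTDP1 cells/well (vehicle DMSO, no 20 nM CPT); pinned compounds; ≥48 hr at 37 °C; CellTiter-Glo luminescence as viability measure.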
IL1B secr inh: inhibitors of inflammasome signaling (IL-1 beta secretion) | THP-1 LPS/ATP IL-1B secretion, AlphaLISA, 16 h; active compounds read low | activity change, % at 57.5 µM | 4.7% of 360,000 active | AID 743279; in the data active = activity change below about -50%; inconclusive = mostly about -30% to -49%
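THP-1 cells pretreated 1 hr with compounds (up to 57.5 uM final), then stimulated with LPS (250 ng/mL final) plus ATP (1.25 mM final); secreted IL-1B measured by AlphaLISA after 16 hr, decreased signal indicating inhibition.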
HT1080 IDH1KD tx: kills HT-1080 cells with IDH1 knockdown. AID 686971. HT-1080 IDH1 knockdown viability, ATP luminescence, 48 h. 2% of 360,000 active. Potency, µM (highest dose often 46.1 µM), for the others: at the highest dose activity, negative = toxicity, usual class: cytotoxic;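 note: potency is the fitted concentration of half-maximal effect; 0% = DMSO wells and -100% = cell-free medium wells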
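Cytotoxicity counter-line: IDH1KD HT-1080, 48 h, CellTiter-Glo. Curves classed by r2, magnitude and activity.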
DT40 TDP1 CPT: growth inhibition of DT40 Tdp1-/-;hTDP1 cells with camptothecin (screen for TDP1 inhibitors); chicken DT40 Tdp1-/-;hTDP1 cells + 20 nM CPT, ATP luminescence, 48 h; Potency, µM (doses to about 46.2 µM), without a hit: at the top dose activity change, negative = growth inhibition, most hits filed as inhibitors; 12% of 420,000 active; AID 686979; note: potency is the fitted concentration of half-maximal effect; nearly all actives have a fitted effect of over 55% in size
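Chicken DT40 Tdp1-/- cells complemented with human TDP1, 400 cells/well, exposed to compounds plus 20 nM camptothecin for at least 48 h at 37 C; viability read as ATP content by CellTiter-Glo luminescence.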
Active calls of the source: *; ? = inconclusive; nt = no result given; [ ] = another dose, or the depositor's remark. This is a sample that favours compounds with a hit; in the whole collection about 19% have one here. Unless noted, calls come from the whole dose curve; as a rule, active = well fitted curve in the direction sought with a large enough effect; inconclusive = small, poorly fitted or top-dose-only effect, or another doubt; inactive = no such curve, though single readings can be large; an effect the other way counts as inactive or inconclusive. Unless noted, % is set by controls: 0 for no effect and ±100 for the full control effect.

SMILES	HT1080NT lethal	DT40 TDP1 no CPT	IL1B secr inh	HT1080 IDH1KD tx	DT40 TDP1 CPT
Cc1cccc(C(=O)N2CCc3cc(CNS(=O)(=O)c4ccc(F)c(Cl)c4)ccc32)c1	nt	1.2µM*	nt	nt	1.6µM*
Cc1ccc(CN2CCN(C(=O)c3ccncc3)CC2)cc1	-4%	-2%	7	-11%	-10%
CCOC(=O)[C@]12CCCC=C1N(Cc1ccc3c(c1)OCO3)C(=O)[C@H](CC(=O)NCc1cccc3ccccc13)C2	?	?	-25	-28%	?
COc1ccc(CN(C)Cc2c(O)ccc3cc(Br)ccc23)cc1OC	-21%	?	-25	-10%	-28%
COc1cc(NC(=O)CSc2nc3nc(C)c(Cc4ccc(C)cc4)c(C)n3n2)cc(OC)c1	nt	8.2µM*	nt	nt	?
CCC(NC(=O)NNC(N)=S)(C(F)(F)F)C(F)(F)F	-10%	-4%	-2	-1%	-9%
COc1ccccc1C1CN(CC(=O)N[C@H]2CCCCNC2=O)Cc2ccccc2O1 (some centres not stated)	nt	?	nt	nt	4%[9.04 µM]
COC(=O)[C@]1(Cc2ccccc2)N[C@H](CN(C)C(=O)Nc2ccc(Cl)cc2)[C@@H]2C(=O)N(C)C(=O)[C@@H]21	-12%	-27%	-6	-7%	?
CCc1ccc(N2C(=O)CC(c3cc(OC)ccc3OC)C3=C2COC3=O)cc1 (configuration not stated)	nt	?	nt	nt	-25%
CCOP(=O)(OCC)C(NC(=O)/C=C/c1ccc(OC)cc1)c1ccccc1 (configuration not stated)	12%	7%	5	5%	-13%
Cc1ccccc1OCCn1c(CCNC(=O)C2CCCCC2)nc2ccccc21	nt	18µM*	nt	nt	?
Cc1ccc(NC(=O)C[n+]2cc(-c3ccccc3)n3c2CCC3)c(C)c1	-16%	?	-16	-16%	-21%
Cc1ccc(C(=O)CC2(O)C(=O)N(Cc3ccccc3Cl)c3ccccc32)o1 (configuration not stated)	0%	10µM*	2	-24%	?
COc1cc(C(=O)Oc2ccccc2/C=N/NC(=O)c2ccc(C)c(Cl)c2)cc(OC)c1OC	?	0.92µM*	44	?	1.2µM*
Cc1nc2nc(SCC(=O)NCCCN3CCCC3)nn2c(C)c1Cc1ccccc1Cl	-5%	?	-54*	-19%	?
CC1(C)CC(C#N)(N2CCOCC2)CCO1 (configuration not stated)	0%	?	15	0%	2.9µM*
CC(C)(C)C(=O)C(C(c1ccccc1)N1CCOCC1)N1CCOCC1 (configuration not stated)	-3%	?	2	8%	0%
Cc1cc(Oc2ccccc2F)nc(NCc2ccccc2)n1	-6%	?	-1	-18%	?
O=C(CSc1ccccc1)NNC(=O)c1ccccc1O	-13%	?	80	?	?
CCN1C(=O)[C@@H]2[C@@H](c3ccc(-c4ccc(Cl)c(Cl)c4)cc3)N3CCCC[C@@]3(C(=O)OC)[C@@H]2C1=O	10%	16µM*	-3	3%	18µM*
Cc1ccc2[nH]c(=O)c(CN(Cc3cccs3)C(=S)NCc3ccco3)cc2c1	-1%	16µM*	0	-17%	?
O=C(NCCSCc1ccccc1)c1ccc(C2SCC(=O)N2Cc2ccccc2)cc1 (configuration not stated)	-26%	?	?	-28%	?
CC(=O)Oc1ccc(C(=O)Nc2cccc3c2CCCC3)cc1	-6%	-1%	-8	-16%	3%
CCOc1ccc(-c2csc(/C(C#N)=C/c3ccc(Br)cc3)n2)cc1	nt	-17%	nt	nt	-9%
CCC(=O)Nc1c2c(nn1-c1cccc(Cl)c1)CSC2	13%	0.73µM*	3	12%	-10%
SMILES	HT1080NT lethal	DT40 TDP1 no CPT	IL1B secr inh	HT1080 IDH1KD tx	DT40 TDP1 CPT
CNC(=O)CCN(Cc1ccco1)S(=O)(=O)c1ccc(OC)c(OC)c1	13%	-3%	0	11%	3%
CC(C)CCN1CCC(Cc2ccccc2)(NC(=O)c2ccccc2)C1=O (configuration not stated)	5%	?	-25	14%	?
CC(=O)c1ccc(N2CCN(C(=O)C3CCN(S(=O)(=O)c4c(C)noc4/C=C/c4ccc(C)cc4)CC3)CC2)cc1	nt	2.6µM*	nt	nt	6.5µM*
c1ccc(COc2ccc(OCCCCN3CCCCC3)cc2)cc1	?	21µM*	-58*	-21%	29µM*
Cc1ccccc1C(=O)Nc1cccc(NC(=O)c2ccc(C(C)(C)C)cc2)c1	nt	5.8µM*	nt	nt	8.2µM*
COc1cc(SC#N)ccc1N=Cc1c(C)[nH]n(-c2ccc(Cl)cc2)c1=O	-15%	3.7µM*	?	-9%	2.6µM*
Cc1nc(C)c(-c2ccc(SCC(=O)Nc3cccc(C)c3C)nn2)s1	nt	21µM*	nt	nt	16µM*
COc1cc(OC)nc(C(NC(=O)C2CCN(Cc3ccc(N(C)C)cc3)CC2)c2ccc(F)cc2)n1 (configuration not stated)	1%	?	-6	0%	?
COCCn1c(=O)cnc2cnc(Nc3cccc(OC)c3)nc21	nt	?	nt	nt	9.2µM*
O=c1c2cc(Br)ccc2nc(-c2cccc(C(F)(F)F)c2)n1O	?	10µM*	73	?	18µM*
COc1ccc(-c2csc(/C(C#N)=C(\O)CSc3nccn3C)n2)cc1OC	-11%	15µM*	-15	-7%	?
O=C(CNC(=O)c1ccccc1Br)N/N=C/c1cc(Br)ccc1O	?	5.8µM*	264	?	8.2µM*
CCS(=O)(=O)n1nc(-c2ccco2)nc1NCc1ccc(C(C)C)cc1	nt	16µM*	nt	nt	?
O=C1N[C@@H](Cc2c[nH]c3ccccc23)COC(=O)[C@H](Cc2ccc(F)cc2)C/C=C\C[C@H]1CC(=O)N(CCO)Cc1ccccc1	?	16µM*	-21	?	13µM*
Cc1ccc(-c2cccc(-c3cc(=O)oc4ccc(C(C)(C)C)cc34)c2)cc1	2%	23µM*	34	0%	?
CCOC(=O)N1CCC(NC(=O)c2cnn(-c3cccc(C)c3)c2-n2cccc2)CC1	nt	18µM*	nt	nt	16µM*
CC(=O)c1cn(CCOc2ccccc2C)c2ccccc12	?	5.8µM*	-16	-20%	8.2µM*
COc1nc(N2CCCCCC2)nc(N2CCCCCC2)n1	-7%	?	26	-19%	?
COc1cccc(S(=O)(=O)NCC(=O)Nc2ccc(C(C)(C)C)cc2)c1	2%	?	-60*	-9%	?
COCCOC(=O)c1[nH]c2c(c1C)C(=O)CC(c1ccc(OC)c(OC)c1)C2 (configuration not stated)	1%	-28%	-14	2%	?
Cc1ccccc1C(=O)NC(C)c1nnc2n1CCN(Cc1ccccc1F)CC2 (configuration not stated)	nt	-12%	nt	nt	-7%
COc1ccc(-c2csc(NC(=O)Cc3ccccc3)n2)cc1OC	3%	1.6µM*	2	0%	?

From PubChem BioAssay
